This is part of a sample that, as a whole, favours compounds with a hit. Of some 83,000 tested, about 20% had one in any assay.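 Results are percent growth after 48 hours of single-concentration exposure. 100 means growth as in untreated cells, lower positive values show inhibition; negative values down to -100 show cell death.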 Unmarked numbers belong to inactive results. Active and inactive are the calls of the source. Rule for the calls: active = growth percent below 10; inactive = the rest.

Among the test systems are DU-145 prostate; K-562 leukemia; MALME-3M melanoma; MDA-MB-231 breast; RXF 393 renal; SF-268 CNS; SF-295 CNS; SF-539 CNS; UACC-257 melanoma; M14 melanoma; HCT-15 colon; HT29 colon; SNB-75 CNS; SNB-19 CNS; U251 CNS; PC-3 prostate; SK-MEL-5 melanoma; UACC-62 melanoma; LOX IMVI melanoma; SK-MEL-28 melanoma.
What all share (experiment): NCI-60 one-dose screen, 48 h (100 = growth as untreated, 0 = no growth, -100 = all killed)
What all share (conditions): 10 µM unless noted

As to `COc1ccc2c(O)c(/C=C3\N=Nc4ccccc43)oc2c1C[C@@H]1CCNC[C@H]1F`, the growth in the test on DU-145 prostate is 78.6%; in the test on K-562 leukemia, -37.6% (active); with MALME-3M melanoma, 52.9%; in the test on MDA-MB-231 breast it was 15.4%; in the test with RXF 393 renal, 80.5%; in the test on SF-268 CNS, 50.3%. For the same compound, the growth in the test on SF-295 CNS was 79.2%; in the test with SF-539 CNS, -82.9% (active); in the test with UACC-257 melanoma, 77.2%; in the test on M14 melanoma, 51.6%; with HCT-15 colon, 6.86% (active); in the test with HT29 colon it was 12.3%. Also, the growth in the test on SNB-75 CNS was 51.1%; in the test with SNB-19 CNS it was 84.1%; in the test with U251 CNS it was 10.1%; in the test on PC-3 prostate, 68.3%; with SK-MEL-5 melanoma, 63.9%; with UACC-62 melanoma it was 76%. Moreover, the growth was -82.7% (active) in the test on LOX IMVI melanoma and -70.2% (active) in the test on SK-MEL-28 melanoma.
Consider `COc1ccc(-c2nn(-c3ccccc3)cc2/C=C2/SC(=S)N(C)C2=O)cc1`, for which the growth in the test with DU-145 prostate is 90.7%; in the test with K-562 leukemia, 56.9%; in the test on MALME-3M melanoma it was 88.4%; in the test on MDA-MB-231 breast, 63%; in the test with RXF 393 renal, 96.5%; with SF-268 CNS, 99.2%. The growth was 51.4% with SF-295 CNS; 70.3% in the test with SF-539 CNS; 29.4% with UACC-257 melanoma; 97.3% in the test with M14 melanoma; 74.2% in the test with HCT-15 colon; 64.6% in the test with HT29 colon. The growth in the test on SNB-75 CNS is 33.3%; in the test with SNB-19 CNS, 60.7%; with U251 CNS it was 8.95% (active); in the test on PC-3 prostate, 84.9%; with SK-MEL-5 melanoma it was 98.5%; with UACC-62 melanoma, 86%. For the same compound, the growth in the test on LOX IMVI melanoma was 77.1%; with SK-MEL-28 melanoma, 108%.
Regarding `CN1C(=O)/C(=C/c2cn(-c3ccccc3)nc2-c2ccccc2)SC1=S`, the growth with DU-145 prostate is 105%; with K-562 leukemia it was 92.6%; with MALME-3M melanoma, 114%; in the test with MDA-MB-231 breast, 92.8%; with RXF 393 renal, 110%; in the test on SF-268 CNS it was 104%. The growth is 89.6% in the test on SF-295 CNS; 99.5% with SF-539 CNS; 106% in the test on UACC-257 melanoma; 103% in the test with M14 melanoma; 103% with HCT-15 colon; 109% in the test on HT29 colon. Besides, the growth in the test on SNB-75 CNS is 101%; in the test with SNB-19 CNS, 100%; in the test with U251 CNS, 110%; in the test on PC-3 prostate, 90.2%; in the test with SK-MEL-5 melanoma, 98%; with UACC-62 melanoma, 86.7%. Also, the growth in the test on LOX IMVI melanoma is 89.6%; in the test on SK-MEL-28 melanoma, 105%.
As to `Cc1ccc(-c2cc(-c3ccc(Cl)cc3)nc(NC(=O)c3cccnc3)n2)cc1`, the growth was 106% in the test on DU-145 prostate; 87.6% in the test with K-562 leukemia; 111% in the test with MALME-3M melanoma; 91.3% in the test on MDA-MB-231 breast; 94.1% in the test with RXF 393 renal; 97.6% in the test with SF-268 CNS. Further, the growth is 103% in the test with SF-295 CNS; 106% in the test on SF-539 CNS; 121% in the test on UACC-257 melanoma; 109% with M14 melanoma; 94.5% in the test on HCT-15 colon; 109% in the test on HT29 colon. Moreover, the growth is 99.8% in the test with SNB-75 CNS; 94.6% in the test on SNB-19 CNS; 101% in the test on U251 CNS; 85.5% in the test on PC-3 prostate; 93.6% in the test with SK-MEL-5 melanoma; 76% with UACC-62 melanoma. Moreover, the growth was 95.7% in the test on LOX IMVI melanoma and 106% with SK-MEL-28 melanoma.
As for `O=C(CI)NC1Oc2ccccc2-c2oc(=O)c(-c3ccccc3)cc21` (stereo not given), the growth is -93.8% (active) with DU-145 prostate; -13% (active) with K-562 leukemia; -77.1% (active) in the test with MALME-3M melanoma; -68.8% (active) in the test with MDA-MB-231 breast; -89.4% (active) in the test with RXF 393 renal; -72.2% (active) in the test with SF-268 CNS. The growth with SF-295 CNS was 87.4%; in the test on SF-539 CNS, -89.5% (active); in the test with UACC-257 melanoma, 77.3%; in the test with M14 melanoma it was -39.8% (active); in the test with HCT-15 colon, -83% (active); in the test with HT29 colon it was -55% (active). Besides, the growth in the test with SNB-75 CNS was -20.9% (active); with SNB-19 CNS, 80.8%; in the test with U251 CNS, -48.6% (active); in the test on PC-3 prostate, -72.8% (active); with SK-MEL-5 melanoma, 85.5%; in the test with UACC-62 melanoma it was -22.8% (active). Besides, the values for the growth in the test with LOX IMVI melanoma and in the test with SK-MEL-28 melanoma were -82.8% (active) and 46.3%, respectively.
As to `CCCNC(=O)Oc1ccc(/C(=C(/C)Cc2ccc(OC)cc2)c2ccc(OCCCN(C)C)cc2)cc1`, the growth was 94.9% with DU-145 prostate; 15.3% with K-562 leukemia; 82.9% in the test on MALME-3M melanoma; 89.9% in the test with MDA-MB-231 breast; 74.7% in the test on RXF 393 renal; 84% in the test with SF-268 CNS. For the same compound, the growth in the test on SF-295 CNS is 88.2%; in the test with SF-539 CNS, 97.8%; in the test on UACC-257 melanoma, 99.2%; in the test on M14 melanoma, 71.8%; with HCT-15 colon, 70.3%; in the test on HT29 colon it was 25.7%. Also, the growth with SNB-75 CNS was 80.8%; in the test on SNB-19 CNS, 88.8%; in the test with U251 CNS, 63.5%; in the test with PC-3 prostate, 74.4%; in the test on SK-MEL-5 melanoma, 86.9%; in the test on UACC-62 melanoma it was 102%. In addition, the growth in the test with LOX IMVI melanoma was 73.4%; in the test on SK-MEL-28 melanoma, 94.1%.
For the compound `O=C1/C(=C/c2ccc(F)cc2)COc2ccc(O)cc21`, the growth in the test on DU-145 prostate was 96.5%; in the test with K-562 leukemia, 4.82% (active); in the test on MALME-3M melanoma, 85.6%; in the test with MDA-MB-231 breast, 97.2%; in the test with RXF 393 renal, 104%; with SF-268 CNS it was 90%. The growth in the test on SF-295 CNS was 104%; in the test with SF-539 CNS it was 87.2%; in the test with UACC-257 melanoma, 107%; with M14 melanoma, 88.1%; with HCT-15 colon, 60.7%; in the test with HT29 colon, 48.7%. Besides, the growth was 83.7% in the test with SNB-75 CNS; 90.4% in the test on SNB-19 CNS; 60.8% in the test on U251 CNS; 89.2% in the test with PC-3 prostate; 98.5% with SK-MEL-5 melanoma; 85.2% in the test with UACC-62 melanoma. Moreover, the growth was 22.5% in the test with LOX IMVI melanoma and 103% in the test with SK-MEL-28 melanoma.

Source of the values: PubChem BioAssay (NCI).
